# According to ChEMBL document CHEMBL5308504, “Tm Shift (DSF) assay results for EUbOPEN Chemogenomics Library” (2023):
# Legend:
# Settings in all cases: Compound concentration 20.0 uM, Protein concentration 2.0 uM, Result type QC Liability
# [1] = target: Tyrosine-protein kinase ABL1 (Homo sapiens) (UniProt P00519)
# [2] = target: Cyclin-dependent kinase 2 (Homo sapiens) (UniProt P24941)
# [3] = target: Casein kinase I isoform delta (Homo sapiens) (UniProt P48730)
# [4] = target: Glycogen synthase kinase-3 beta (Homo sapiens) (UniProt P49841)
# Chain of Glycogen synthase kinase-3 beta (Homo sapiens) (P49841 whole entry, looked up): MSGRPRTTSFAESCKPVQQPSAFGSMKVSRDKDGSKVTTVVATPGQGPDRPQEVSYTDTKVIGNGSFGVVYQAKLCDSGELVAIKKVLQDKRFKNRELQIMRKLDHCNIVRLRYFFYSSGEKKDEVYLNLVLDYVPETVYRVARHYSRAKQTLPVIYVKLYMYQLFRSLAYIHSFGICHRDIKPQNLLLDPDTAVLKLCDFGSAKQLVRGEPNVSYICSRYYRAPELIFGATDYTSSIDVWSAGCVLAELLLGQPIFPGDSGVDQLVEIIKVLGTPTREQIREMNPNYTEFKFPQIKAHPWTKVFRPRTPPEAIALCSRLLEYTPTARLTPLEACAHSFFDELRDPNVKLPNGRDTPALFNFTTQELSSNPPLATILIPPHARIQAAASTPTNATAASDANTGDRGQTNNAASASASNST
# [5] = target: Mitogen-activated protein kinase 1 (Homo sapiens) (UniProt P28482)
# Chain of Mitogen-activated protein kinase 1 (Homo sapiens) (P28482 whole entry): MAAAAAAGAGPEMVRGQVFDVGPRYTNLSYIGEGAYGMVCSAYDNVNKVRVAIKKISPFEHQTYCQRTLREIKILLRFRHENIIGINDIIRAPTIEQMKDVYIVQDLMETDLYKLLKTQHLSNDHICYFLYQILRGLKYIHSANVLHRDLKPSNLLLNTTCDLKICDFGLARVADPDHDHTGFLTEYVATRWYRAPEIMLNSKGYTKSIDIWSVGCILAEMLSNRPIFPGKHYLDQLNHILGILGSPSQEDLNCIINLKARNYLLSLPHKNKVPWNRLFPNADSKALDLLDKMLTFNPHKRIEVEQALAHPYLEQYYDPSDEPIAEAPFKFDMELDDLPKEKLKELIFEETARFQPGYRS
# [6] = target: T1, Aurora kinase A (Homo sapiens) (UniProt O14965)
# T1 sequence (whole entry): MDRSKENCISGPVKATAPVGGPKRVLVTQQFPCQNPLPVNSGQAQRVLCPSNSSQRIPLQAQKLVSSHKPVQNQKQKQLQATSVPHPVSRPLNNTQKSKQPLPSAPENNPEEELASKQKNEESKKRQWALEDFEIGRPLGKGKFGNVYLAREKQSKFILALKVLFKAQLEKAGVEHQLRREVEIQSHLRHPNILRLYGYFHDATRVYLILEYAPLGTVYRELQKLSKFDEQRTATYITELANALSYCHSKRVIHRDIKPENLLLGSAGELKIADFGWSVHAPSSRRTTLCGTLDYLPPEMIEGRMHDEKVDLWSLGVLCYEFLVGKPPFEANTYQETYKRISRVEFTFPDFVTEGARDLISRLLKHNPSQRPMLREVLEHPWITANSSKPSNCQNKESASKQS
# Chain of Tyrosine-protein kinase ABL1 (Homo sapiens) (P00519 whole entry): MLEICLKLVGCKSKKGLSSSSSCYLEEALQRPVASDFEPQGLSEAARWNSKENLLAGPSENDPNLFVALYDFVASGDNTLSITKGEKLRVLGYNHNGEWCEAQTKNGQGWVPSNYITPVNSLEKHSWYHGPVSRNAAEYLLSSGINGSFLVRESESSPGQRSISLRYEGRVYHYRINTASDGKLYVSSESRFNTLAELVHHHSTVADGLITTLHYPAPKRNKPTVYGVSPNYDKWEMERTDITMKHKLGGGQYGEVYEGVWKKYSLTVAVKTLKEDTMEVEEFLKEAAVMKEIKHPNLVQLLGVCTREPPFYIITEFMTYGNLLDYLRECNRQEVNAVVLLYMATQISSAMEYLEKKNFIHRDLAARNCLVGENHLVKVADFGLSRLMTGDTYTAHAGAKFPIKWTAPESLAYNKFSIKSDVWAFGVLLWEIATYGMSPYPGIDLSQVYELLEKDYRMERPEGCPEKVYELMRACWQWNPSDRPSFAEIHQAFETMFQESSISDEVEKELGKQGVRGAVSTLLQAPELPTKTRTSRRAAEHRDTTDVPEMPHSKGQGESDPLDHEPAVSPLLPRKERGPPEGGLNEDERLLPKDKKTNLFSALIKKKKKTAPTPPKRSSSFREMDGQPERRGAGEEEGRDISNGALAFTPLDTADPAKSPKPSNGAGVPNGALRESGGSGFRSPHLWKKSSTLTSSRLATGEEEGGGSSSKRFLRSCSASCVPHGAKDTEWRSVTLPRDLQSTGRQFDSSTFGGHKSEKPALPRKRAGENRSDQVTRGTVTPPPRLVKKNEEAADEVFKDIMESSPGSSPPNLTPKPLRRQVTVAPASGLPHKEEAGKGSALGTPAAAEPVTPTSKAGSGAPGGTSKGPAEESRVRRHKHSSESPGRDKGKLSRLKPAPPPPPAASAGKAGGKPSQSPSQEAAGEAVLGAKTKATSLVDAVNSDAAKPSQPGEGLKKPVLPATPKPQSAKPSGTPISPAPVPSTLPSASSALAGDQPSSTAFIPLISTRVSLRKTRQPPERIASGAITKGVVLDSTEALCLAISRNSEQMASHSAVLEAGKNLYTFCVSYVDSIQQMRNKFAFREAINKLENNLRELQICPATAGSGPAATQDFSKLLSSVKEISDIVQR
# Chain of Casein kinase I isoform delta (Homo sapiens) (P48730 whole entry, looked up, canonical isoform): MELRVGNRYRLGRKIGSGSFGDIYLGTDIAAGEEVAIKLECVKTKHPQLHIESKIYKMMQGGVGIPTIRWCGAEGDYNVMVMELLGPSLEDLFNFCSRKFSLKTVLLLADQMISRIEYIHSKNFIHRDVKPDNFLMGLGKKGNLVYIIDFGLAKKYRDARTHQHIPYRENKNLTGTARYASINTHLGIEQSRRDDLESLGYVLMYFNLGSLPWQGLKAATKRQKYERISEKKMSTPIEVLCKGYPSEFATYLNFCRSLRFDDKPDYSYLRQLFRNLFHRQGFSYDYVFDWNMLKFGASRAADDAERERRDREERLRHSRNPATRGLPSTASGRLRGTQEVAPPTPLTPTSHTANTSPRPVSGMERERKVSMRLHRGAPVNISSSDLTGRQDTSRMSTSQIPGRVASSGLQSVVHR
Structure (SMILES),ΔTm [1] [°C],ΔTm [2] [°C],ΔTm [3] [°C],ΔTm [4] [°C],ΔTm [5] [°C],ΔTm [6] [°C]
CC(C)(C)c1cc(NC(=O)c2csc(Nc3ccc(Cl)cc3)n2)no1,-0.19,0.91,1.05,-2.8,-3.27,1.67
C[C@@H]1COCCN1c1cc(=O)n2c(n1)N(Cc1cncc(Cl)c1)[C@H](C(F)(F)F)CC2,0.53,0.54,0.16,0.4,0.34,-0.23
O=C(NCc1ccc(F)cc1)C1CCN(S(=O)(=O)c2cc(Cl)cc(Cl)c2)CC1,0.04,-0.1,0.71,-0.45,0,0.52
CO[C@H]1C[C@@H]2CC[C@@H](C)[C@@](O)(O2)C(=O)C(=O)N2CCCC[C@H]2C(=O)O[C@H]([C@H](C)C[C@@H]2CC[C@@H](O)[C@H](OC)C2)CC(=O)[C@H](C)/C=C(\C)[C@@H](O)[C@@H](OC)C(=O)[C@H](C)C[C@H](C)/C=C/C=C/C=C/1C,0.32,-0.19,-0.1,-0.7,-0.72,-0.26
C#Cc1cnc2[nH]cc(-c3cccc4c3CCN4C(=O)[C@@H]3CCCN3C#N)c2c1,5.17,1.31,2.51,2.99,0.55,4.94
CCCN1CCC(C#N)(NC(=O)[C@H](CC(C)(C)C)NC(=O)N2CCOCC2)CC1,-0.4,1.07,0.1,-0.32,-0.1,-0.11
CCc1ccc(-c2ncn(CC3(F)CCN(C)CC3)c2-c2ccnc3[nH]ccc23)nc1,0.05,0.87,0.57,-0.72,0.39,-1.06
CC(=O)N1CCC(c2ccc(C(=O)NC(=N)N)cc2C(F)(F)F)CC1,-0.81,0.95,0.37,-0.64,0.32,0.44
O=C(Nc1ccnc(NC(=O)C2CC2)c1)c1c(Cl)cccc1Cl,5.46,6.9,0.54,6.06,0.23,4.28
COc1cc(N(C)c2ccnc3ccc(C(F)(F)F)cc23)cc(OC)c1OC,0.48,-0.12,1.1,-0.36,0.28,-0.2
Cc1csc(-c2nnc(Nc3ccc(Oc4ncccc4-c4ccnc(N)n4)cc3)c3ccccc23)c1,7.01,0.42,0.58,-4.11,4.87,13.8
N[C@@H](CC(=O)O)Cn1nnc(-c2ccc(Oc3ncc(Cl)cc3F)cc2)n1,0.91,0.66,-0.24,0.34,0.49,-0.25
Nc1nc(-c2nn(Cc3ccccc3F)c3ncccc23)ncc1C1CC1,0.84,0.56,0.44,-0.21,0.15,0.14
N#CC[C@H](C1CCCC1)n1cc(-c2ncnc3[nH]ccc23)cn1,3.71,1.43,2.02,4.04,0.74,5.6
COc1cc(C(=O)NCCOCCOCCOCC(=O)N[C@H](C(=O)N2C[C@@H](O)C[C@H]2C(=O)NCc2ccc(-c3scnc3C)cc2)C(C)(C)C)ccc1Nc1ncc(C(F)(F)F)c(Oc2cccc3c2C(=O)CC3)n1,-2.56,-4.04,0.94,0,0.73,0.94
CCN1C(=O)N(c2c(F)c(OC)cc(OC)c2F)Cc2cnc3[nH]c(CN4CCOCC4)cc3c21,0.38,6.96,0.58,-0.33,0.45,1.85
CC#CCC(C)[C@H](O)/C=C/[C@@H]1[C@H]2C/C(=C/CCCC(=O)O)C[C@H]2C[C@H]1O (some centres not stated),-0.29,0.41,0.31,-0.77,0.12,-0.07
